# Sampled rows, rich in hits. Any-hit rate of the full collection: about 1.8%.
# PERK inhibitor: human PERK inhibition, primary cell-based screen. CHO PERK-DD fusion, SEAP luminescence translation reporter. hit rate 0.17% among 220,000. AID 1416. inhibition, % at 5.6 µM. Q9NZJ5;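 active = inhibition above the mean inhibition of all tested compounds plus 3 SD, set separately per screening campaign, cut at about 2.9% in these data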;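 note: PERK kinase domain activated by AP20187 dimerizer at 100 nM; 0% = DMSO with dimerizer and 100% = rapamycin at 8.4 µM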
# EP2 antag: blocks the human prostaglandin E2 receptor EP2; inhibition, % at 25 µM; AID 1422; C6 glioma cells expressing human EP2, cAMP TR-FRET; cells stimulated with saturating PGE2; hit rate 0.52% among 260,000;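 active = percent inhibition above 40 after rounding to a whole number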;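 note: rat C6 glioma host cells with rolipram phosphodiesterase inhibitor present; the protocol text gives 20 µM as final concentration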
# eIF4E 4G PPI: blocks eIF4E binding to eIF4G | AID 782 | TR-FRET eIF4E-eIF4GI(517-606) binding, 2 h | inhibition, % at 21.7 µM | hit rate 0.37% among 220,000 | P63073+Q04637;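 active = inhibition above about 30%, limit read from the data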;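 note: 0% = full FRET control wells and 100% = background wells lacking eIF4GI fragment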
# EP2 modulator: modulates human prostaglandin E2 receptor EP2 signaling. P43116. EP2-expressing cells, cAMP HTRF FRET, PGE2 co-stimulation. induction, % at 25 µM. hit rate 0.83% among 260,000. AID 940;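 active = compounds whose cAMP rise, as percent of the full-agonist control response, exceeds 60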;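 note: rat C6 glioma line stably carrying human EP2 under a CMV promoter; the protocol text gives 20 µM as final concentration; 100% = response of wells given 1 µM PGE2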
# Starred values were filed as active, the others as inactive; / = not tested or not shown; ! = repeats disagree; [ ] = dose if it differs, or a comment.
SMILES,PERK inhibitor,EP2 antag,eIF4E 4G PPI,EP2 modulator
O=C(O)[C@H](Cc1ccccc1)N1C(=O)c2ccccc2C1=O,/,13,/,24
Oc1ccc(Cn2c(-c3ccc(O)cc3)nc3ccccc32)cc1,/,47*,/,21
Cc1cc2c(s1)c1cnn(Cc3ccncc3)c(=O)c1n2Cc1ccc(F)cc1,/,/,/,-38
CCCCOc1ccc2c(C)cc(=O)oc2c1OCCCC,1,0,4,62*
Cn1c(=O)c2nc(NCc3ccccc3)cnc2n(C)c1=O,0,/,5,65*
COc1ccc(Cl)c2c1[nH]c1nc(SCC(=O)O)nnc12,/,11,/,5
O=C(Nc1ccccc1N1CCCCC1)c1ncoc1-c1cccc(F)c1,2,4,-13,43
NS(=O)(=O)c1cc2c(cc1Cl)NC(c1ccccc1)NS2(=O)=O (centres undefined),/,9,/,12
S=C(NCCN1CCOCC1)NC1CCCCC1,0,12,-2,26
CCOP(=O)(OCC)c1nc(Cc2ccccc2)oc1NCc1ccccc1,0,19,0,3
N#Cc1nc2c(-c3nc4ccccc4[nH]3)c(N)n(Cc3ccco3)c2nc1C#N,/,5,/,-23
CCOC(=O)c1ccc2c(c1)nc(SCC(=O)c1cc3ccccc3o1)n2CC,-1,7,40*,-37
COc1ccc(CCNC(=O)CCN2C(=O)C(C)Oc3ccc(C)cc32)cc1OC (centres undefined),-1,8,-3,-2
COCCN(CCOC)c1ncnc2c1cnn2-c1ccccc1,/,14,-23,78*
Cc1ccc(NC2c3ncccc3C(=O)N2c2ccccc2C)cc1C (centres undefined),0,5,91*[fluorescence artefact?],-3
C[C@@H]1CC[C@H]2[C@H](C)[C@@H]3[C@@H](C[C@H]4[C@H]5CC=C6C[C@@H](O)CC[C@]6(C)[C@@H]5C[C@@H](O)[C@]34C)N2C1,/,62*,/,-9
Cc1ccc(S(=O)(=O)N2CCN(C(C)C(=O)Nc3ccccc3-c3ccccc3)CC2)cc1 (centres undefined),0,2,32*[fluorescence artefact?],21
C[C@H]1CCCC2(CC[N+](C)(CCC[N+](C)(C)C)CC2)C1 (some centres undefined),/,48*,/,8
CC(=O)C1=C(c2ccccc2)OC(N)=C(C#N)C1c1ccc(O)cc1 (centres undefined),1,5,51*[fluorescence artefact?],16
C=C(C)C1Cc2c(C)nn(-c3cc(C)c4ccccc4n3)c2C1 (centres undefined),0,/,/,/
O=C(NCCCO)c1ccc2nc(-c3ccco3)c(-c3ccco3)nc2c1,0,9,6,-28
NC1CS(=O)(=O)CC1N (centres undefined),/,12,/,11
CCN(CC)C(=O)N(Cc1ccccc1)Cc1cc2cc(C)ccc2[nH]c1=O,/,11,/,18
Cn1c(=O)n(Cc2ccccc2Cl)c2ccccc21,1,10,-5,61*
CCOC(=O)c1sc(-c2ccc(OC)cc2)cc1NC(C)=O,1,40*,13,13
SMILES,PERK inhibitor,EP2 antag,eIF4E 4G PPI,EP2 modulator
COc1cccc(C(=O)Nc2nnc(-c3ccc(F)cc3)o2)c1,/,10,95*,8
C/C(N[O-])=C(\C)[N+]([O-])=[Rh][Cl].CC(=N\[O-])/C(C)=N/[O-].NC(N)=[SH+],/,49*,/,26
O=C(NCc1ccc2c(c1)OCO2)c1ncoc1-c1cccs1,/,9,/,-82
COc1c(-c2coc3cc4c(cc3c2=O)CC(O)C(C)(C)O4)ccc2c1C=CC(C)(C)O2 (centres undefined),/,92*,/,-53
COCCN(CCOC)c1ncnc2c1cnn2-c1ccc(Cl)cc1,-1,4,5,-3
O=C(CCCCl)Nc1ncc(Cc2cccc3ccccc23)s1,/,8,/,-44
COc1ccc(C(O)CN2CCC3(CC2)CC(O)c2ccc4ccccc4c2O3)cc1 (centres undefined),/,9,/,-93
CCOC(=O)C1(C)C=C(Nc2ccc(OCC)cc2)C(=O)N1c1ccccc1 (centres undefined),0,9,0,19
Cc1ccccc1C1(O)CCN(CC(O)c2ccc3c(c2)OCCCO3)CC1 (centres undefined),/,6,/,-59
COc1ccc(-c2cc(C)nc(SCc3cccc(C(=O)O)c3)n2)cc1,0,7,0,7
COC(=O)c1c(NC(=O)c2ccco2)sc(C(=O)Nc2ccccc2C)c1C,/,9,/,17
CCOc1ccc2c(C)cc(=O)oc2c1OCC,1,7,-2,45
CCOC(=O)/C=C(\C)Sc1cc(O)c2ccccc2c1O,-1,69*,5,-52
O=C1CC(c2ccco2)CC(O)=C1C=Nc1cc(Cl)cc(Cl)c1 (centres undefined),2,10,52*,-4
COc1cccc(OCC(O)Cn2c(C(C)C)nc3ccccc32)c1 (centres undefined),/,13,/,4
COC(C[C@H](O)[C@H](C)[C@H](O)COCc1ccccc1)OC,/,5,79*,10
Cn1ncc(Cl)c1C(=O)NC(=S)Nc1sc2c(c1C#N)CCCC2,/,14,/,-90
COc1ccc(C2(C(=O)NCCc3nc(-c4cccnc4)n[nH]3)CC2)cc1,/,/,/,-28
CC[n+]1c(/C=C2\Sc3cc(C)ccc3N2C)ccc2ccccc21,/,45*,/,-44
CC1(C)CC(=O)C(C(C2=C(O)CC(C)(C)CC2=O)c2ccc(Br)s2)C(=O)C1 (centres undefined),1,51*,7,-78
COc1cccc(-c2nc3cnccn3c2NCc2ccc3c(c2)OCO3)c1,/,12,/,-79
COc1ccccc1C(=O)Nc1ccc(Cc2ccncc2)cc1,0,10,3,-58
COc1ccc(NC(=O)CN2C(=O)C(C)(C)Oc3ccc(C(=O)NC(C)C)cc32)cc1,/,11,/,4
COC(=O)c1[nH]c2ccc(F)cc2c1NS(=O)(=O)c1ccc(F)c(C)c1,0,8,5,50
O=C(Nc1ccccc1)N1CCSc2cc(Cl)ccc21,3.1*,1,0,17
SMILES,PERK inhibitor,EP2 antag,eIF4E 4G PPI,EP2 modulator
O=C(Nc1cccc(C(=O)N2CCCCC2)c1)c1cc2c([nH]c1=O)CCCCC2,/,6,/,-29
CSc1nc(Oc2ccc(C)cc2)cc(C(F)(F)F)n1,3.6*,12,-4,14
CC(=O)NC1(c2ccccc2F)CCN(Cc2cnn(-c3ccc(C)cc3)c2)CC1,/,10,/,-29
CC1CC(C)(C)N2C(=O)C3(Nc4ccccc4S3)c3cccc1c32 (centres undefined),-1,5,4,58
CN1CC(c2ccccc2)C2(SC(=S)N(Cc3ccco3)C2=O)C12C(=O)Nc1ccccc12 (centres undefined),-2,9,7,61*
CCCn1nnc(NC(=O)c2sc3ccccc3c2Cl)n1,1,64*,-4,8
Cn1c(=O)c2c(SCc3ccccc3)nc(-c3ccco3)nc2n(C)c1=O,4.2*,9,2,22
Cc1ncc2c(c1OC(=O)c1ccccc1)COC(C)(C)OC2,0,2,1,-3
Cc1cc(C)c(S(=O)(=O)/N=C2/C=C(Sc3ncn[nH]3)C(=O)c3ccccc32)cc1C,1,104*,26,-80
COc1ccc(-c2nc(=S)[nH][nH]2)cc1,1,8,4,12
